# Screening results (PubChem BioAssay)
# Compounds with a hit are over-represented: about 2.4% of the library has one in this group of screens.
# D2 antag: antagonists of human D2 dopamine receptor. HEK293 TREx D2 cells, calcium flux, dopamine EC80. inhibition, % at 10 µM. 340,000 tested, 2% active. AID 485344; in the data active = inhibition above about 30%; inactive = below that, where a call was filed; also: 0% is about no effect
# Target sequence (P14416 whole entry, looked up): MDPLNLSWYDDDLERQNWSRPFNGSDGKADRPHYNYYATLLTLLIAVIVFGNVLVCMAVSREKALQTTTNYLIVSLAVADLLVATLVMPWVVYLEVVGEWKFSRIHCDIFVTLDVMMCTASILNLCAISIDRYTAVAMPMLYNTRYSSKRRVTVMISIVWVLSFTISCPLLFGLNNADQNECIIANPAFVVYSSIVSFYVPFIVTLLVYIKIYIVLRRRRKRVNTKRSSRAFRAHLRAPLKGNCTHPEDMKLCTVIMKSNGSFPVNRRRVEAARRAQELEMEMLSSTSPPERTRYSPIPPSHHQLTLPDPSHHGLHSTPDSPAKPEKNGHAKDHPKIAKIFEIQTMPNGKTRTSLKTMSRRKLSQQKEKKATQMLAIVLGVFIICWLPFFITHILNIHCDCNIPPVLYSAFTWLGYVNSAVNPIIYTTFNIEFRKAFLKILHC
#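 Dopamine at EC80 is the agonist stimulus; test compounds precede it by 180 s. Calcium flux read kinetically in a force-coupled, inducible HEK293 T-REx D2 cell line.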
# D2 ag-1: D2 dopamine receptor (human) agonism; 340,000 tested, 0.53% active; activation, % at 2 µM; HEK293 T-REx D2 cells, calcium flux agonist mode; P14416;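 active = activation over 3 SD above normal in the single-dose calcium agonist read, cut at about 30% in these data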; also: 0% is about no effect
#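 Tetracycline-induced HEK293 Trex cells with D2 receptor force-coupled to calcium signaling, plated overnight at 30 C and loaded with no-wash calcium dye. Calcium flux read kinetically for 180 s after compound addition; responses flag agonists.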
# D2 PAM-1: positively modulates the human D2 dopamine receptor allosterically. P14416. HEK293 T-REx D2, calcium flux, EC20 dopamine potentiation. potentiation, % at 10 µM. 340,000 tested, 0.34% active;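 active = potentiation over 3 SD above the plate norm, cut at about 30% in these data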; also: 0% is about no effect
#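 Using a no-wash calcium dye in inducible, force-coupled HEK293 Trex cells expressing D2, we tracked fluorescence each second for 180 s after compound, then for 180 s after EC20 dopamine to detect augmented signalling.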
# D2 PAM-2: positive allosteric modulators of human D2 dopamine receptor | potentiation, % (test concentration not listed) | 360,000 tested, 0.23% active | AID 624464 | DiscoveRx D2 beta-arrestin cells, luminescence, 90 min; 100% = 57 uM dopamine signal | P14416; in the data active = potentiation above about 50%; inconclusive = mostly about 30% to 49%
#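 PathHunter beta-arrestin assay in DiscoveRx D2 cells. Compounds were added with an EC20 of dopamine (50 nM final) for 90 min at 37 deg C. Luminescence was read 1 h after detection reagent, with 57 uM dopamine as the EC100 control.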
# D2 ag-2: activates the human D2 dopamine receptor. activation, % (concentration not given with the values). P14416. DiscoveRx PathHunter D2 beta-arrestin, luminescence, 90 min; 100% = 57 uM dopamine signal. 360,000 tested, 0.084% active. AID 624465; in the data active = activation above about 40%; inconclusive = between about 15% and that limit
#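 Agonist mode: compounds alone added to overnight-plated D2 PathHunter cells for 90 min at 37 C, with 57 uM final dopamine (EC100) defining full response. Beta-arrestin recruitment detected by chemiluminescent reagent, read after 1 h at ambient temperature.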
# An asterisk follows results filed as active; u = inconclusive; x = no result given.
SMILES,D2 antag,D2 ag-1,D2 PAM-1,D2 PAM-2,D2 ag-2
Cn1c(SCc2ccc(F)cc2)nnc1-c1cnccn1,-4.5,-0.8,-1.3,-6.4,-1.1
O[C@H]1CN(CC2CCCCC2)[C@@H](c2ccc(Cl)cc2)C[C@@H]1n1cc(-c2ccc(F)cc2)nn1,x,x,x,-5.1,-7.1
O=C(NCCCN1CCN(c2ccc(F)cc2)CC1)C1CCCN(c2ncnc3c2nc2n3CCCCC2)C1 (configuration not stated),25.7,-0.2,-4.7,-17.3,-0.7
Cn1c(=O)c2c(ncn2CC(=O)N/N=C/c2ccc(Br)s2)n(C)c1=O,11.7,0.5,-5.8,-32.2,-5.2
CC(C)c1ccc(OCC(O)CN2CCN(c3ccc(F)cc3)CC2)cc1 (configuration not stated),x,28.8,-16.2,x,x
Cc1ccc(CNC(=O)c2ccc(N3CCC4(CC3)CC(c3ccccc3)=NO4)c([N+](=O)[O-])c2)cc1,45.2*,6.9,-7.2,-28.2,-3.0
O=C(NCc1ccco1)c1cc([N+](=O)[O-])cc([N+](=O)[O-])c1,6.0,0.0,2.8,83.2*,13.9
N#C/C(=C/c1ccncc1)c1nc2ccccc2s1,4.0,30.2*,-1.7,-6.9,7.6
O=C1c2cc(O)c(O)cc2OC(c2ccc(O)c(O)c2)C1O (configuration not stated),x,x,x,-0.9,1.4
COc1ccc(OC)c(-c2nc(C(=O)NCCCN3CCOCC3)cc3c2[nH]c2ccccc23)c1,-6.7,-0.1,-17.6,-79.2,-1.5
CCn1c(SCC(=O)N2c3ccccc3Sc3ccccc32)nnc1-c1ccco1,-13.3,0.8,39.8*,9.6,2.2
Cc1cccc(C(=O)OCC(=O)N2CCCCCC2)c1,30.7*,-0.2,10.8,-15.8,-0.1
CC(NC(=O)[C@H](C)NC(=O)c1ccco1)c1ccc(S(N)(=O)=O)cc1 (some centres not stated),14.2,1.3,-10.4,-2.7,-5.1
COc1cc(OC)c(CNC2CCCCCC2)cc1Br,48.7*,-0.9,-2.0,-13.1,-6.4
COc1ccccc1NC(=O)NC1CCS(=O)(=O)C1 (configuration not stated),39.2*,0.7,-5.3,-4.5,-4.4
COc1cc(OC)cc(C(=O)O/N=C(\N)c2ccncc2)c1,-19.5,-0.9,8.6,110.8*,u
COc1cc2ccnc(Cc3cccc(OC)c3OC)c2cc1OC,-4.3,1.4,0.3,55.3*,15.0
CCCOc1ccc(OCCOCCN2CCc3ccccc3C2)cc1,31.4*,13.8,-26.3,1.3,-0.3
Cc1ccc(C2C(C(=O)c3cccs3)=C(O)C(=O)N2CCN2CCOCC2)o1 (configuration not stated),11.3,-2.2,37.8*,-10.4,-4.5
Cc1ccc2[nH]c3c(=O)n(CC(=O)NCCCN4CCN(c5ccc(F)cc5)CC4)ncc3c2c1,62.6*,-0.1,-6.3,-30.1,-2.8
COc1ccc(OC)c(NC(=O)C2=C(C)C(=O)OC23CCN(C(C)C)CC3)c1,x,0.1,-7.5,x,x
Cc1ccc(-n2nc3c(=O)n(C(C)C(=O)NCc4ccc(Cl)cc4)nc(C)c3c2C)cc1 (configuration not stated),4.1,21.9,-12.8,-7.6,5.9
CCOC(=O)N1CCC(Nc2c(Nc3ccc(C)c(C)c3)c(=O)c2=O)CC1,57.0*,-1.5,-25.6,-18.1,1.3
CC(=O)N1c2ccc(S(=O)(=O)N(C)CC(=O)N3CCCC3)cc2CC1C (configuration not stated),-23.1,0.1,41.6*,-6.7,-2.2
Cc1nc2ncccn2c1-c1csc(NCc2ccco2)n1,1.0,0.3,37.9*,-20.3,0.8
SMILES,D2 antag,D2 ag-1,D2 PAM-1,D2 PAM-2,D2 ag-2
COc1ccc(OC)c(C2Nc3c(C)cc(C)cc3-c3cc(C)nn32)c1 (configuration not stated),x,3.0,-10.7,x,x
CC(=O)Nc1cccc(NC(=O)Nc2cccc3ccccc23)c1,46.0*,0.3,-11.5,-9.2,1.9
c1ccc(-c2ccccc2OCCCN2CCCCC2)cc1,43.1*,-0.5,-29.9,-31.1,-1.5
Cc1cccc(N2C(S)=C(C#N)C(=O)NC2c2ccco2)c1 (configuration not stated),21.8,0.4,6.4,-3.4,-0.5
Cc1ccc(SCCOCCN2CC(C)OC(C)C2)cc1 (configuration not stated),20.1,-0.4,21.1,-22.7,-2.1
CCOC(=O)C1(CC2CCCCO2)CCN(C(=O)Nc2ccc(C(=O)OC)cc2)CC1 (configuration not stated),31.9*,0.4,-10.9,-5.1,-3.6
C=CCNCCCCOc1c(Cl)cc(C)cc1Br,-9.5,-0.4,-7.0,-5.3,-1.6
CC(=O)C1CCC2C3CCC4=CC(=O)CCC4(C)C3(Br)C(=O)CC12C (configuration not stated),x,x,x,61.3*,10.6
COc1ccc(CCNC(=O)Nc2nc(C(N)Cc3ccccc3)cs2)cc1OC (configuration not stated),x,x,x,-0.4,3.0
COc1ccc(S(=O)(=O)NCCc2sc(-c3ccccc3)nc2C)cc1F,x,-1.6,-8.7,x,x
COc1cc2cc(CCOC(=O)c3ccco3)oc(=O)c2cc1OC,2.5,0.0,10.7,-12.0,-0.4
CCc1ccc(S(=O)(=O)Nc2ccc(N3CCN(C)CC3)cc2)cc1,75.0*,0.7,-19.6,-23.2,0.9
O=C1CC(c2nc3ccccc3[nH]2)CN1c1cccc(C(F)(F)F)c1 (configuration not stated),32.9*,1.4,-5.1,-8.3,-0.8
[O-][N+]1=c2ccc(Nc3ccccc3)cc2=NC12CCCCC2,32.5*,-0.9,-14.2,-21.4,-4.2
Cc1ccc([N+](=O)[O-])cc1Nc1nc(N2CCCC2)nc(N2CCCC2)n1,34.5*,0.5,11.1,-3.7,-3.6
COC(=O)c1ccc2c(C)c(C(C)(C)O)[nH]c2c1,44.9*,-0.4,-8.8,3.3,3.3
CC(NC(=O)c1cccc(S(=O)(=O)N2CCN(Cc3ccccc3)CC2)c1)c1ccc(Cl)cc1 (configuration not stated),35.8*,0.9,-4.1,-7.7,-0.5
CCc1ccc(-c2nc(CS(=O)CC(=O)NCCN3CCCCCC3)c(C)o2)cc1 (configuration not stated),-2.7,0.9,4.2,-19.4,-2.7
COc1ccc(Cl)cc1NC(=O)CSc1cn(CC(=O)N2CCCCC2)c2ccccc12,x,0.5,-4.8,x,x
c1ccc(-c2noc(-c3cccnc3NCc3ccco3)n2)cc1,x,-1.6,0.3,x,x
O=C(CSc1nc(-c2ccccc2)no1)N1CCN(c2ccc(F)cc2)CC1,x,0.1,0.6,x,x
O=C(COc1ccc(S(=O)(=O)NC2CCCCC2)cc1Cl)NCC1CCCO1 (configuration not stated),-20.0,-1.4,8.9,-8.5,-2.7
CC(C)OP(=O)(c1ccc(N(C)C)cc1)C(O)c1ccccc1F (configuration not stated),-7.0,0.4,-3.2,-8.0,-3.5
[N-]=C=C1C(=O)NC(=O)C([n+]2ccc(-c3ccncc3)cc2)C1c1ccccc1C(F)(F)F (configuration not stated),35.5*,-1.1,3.2,5.1,7.0
CNC(=O)c1ccc(C)c(NC(=O)C2=C(C)OCCS2)c1,-18.9,0.8,14.0,-4.0,-0.1
Cc1cc(C)c(NC(=O)C2CCN(C(=O)N3CCOc4ccccc43)CC2)c(C)c1,x,3.3,-0.6,x,x
OC(CN1CCN(c2ccccn2)CC1)Cn1c2ccc(Cl)cc2c2cc(Cl)ccc21 (configuration not stated),-2.8,9.3,3.0,-1.2,-5.8
COc1cc(/C=C(/C(=O)O)c2ccc(-c3ccccc3)cc2)cc(OC)c1OC,-17.1,-1.3,30.4*,4.9,8.2
Cc1ccccc1C(=O)NC(=S)Nc1ccccc1C(F)(F)F,50.4*,1.4,6.8,0.4,-2.3
NS(=O)(=O)c1ccc(N2N=C(c3ccccc3)CC2c2ccccc2Cl)cc1 (configuration not stated),x,x,x,-5.5,-4.4
